Source: PubChem BioAssay (NCI)
The panel holds about 83,000 compounds, 20% with a hit somewhere; the sample as a whole holds those more often.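 Step 1: grow cells in 96-well plates. Step 2: add test compound at a single concentration. Step 3: incubate 48 h. Step 4: record percent growth.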 A number with no mark means an inactive call. Active and inactive are the calls of the source. Rule for the calls: active = growth percent below 10; inactive = the rest.

test system: SK-MEL-5 melanoma; experiment: NCI-60 one-dose screen, 48 h (100 = growth as untreated, 0 = no growth, -100 = all killed); details: 10 µM unless noted

| Compound | growth |
| --- | --- |
| CN1CCN(Cc2ccc(NC(=O)c3cncc(C#Cc4cnc5ccc(N6CCN(C)CC6)nn45)c3)cc2C(F)(F)F)CC1 | 90.5% |
| O=C(O)c1cn(C2CC2)c2cc(N3CCN(C(=O)CN4C(=O)CSC4=O)CC3)c(F)cc2c1=O | 102% |
| NC/C(=C/F)COc1ccc2nc(NCc3cccnc3)oc2c1 | 99.5% |
| C=C(C)[C@@H]1CC[C@]2(C(=O)NCCCCCN(CCC#N)CCC#N)CC[C@]3(C)[C@H](CC[C@@H]4[C@@]5(C)CCC(=O)C(C)(C)[C@@H]5CC[C@]43C)[C@@H]12 | 99.5% |
| CCCCNNC(=O)c1ccc(-c2cccc(F)c2F)cc1 | 5.84% (active) |
| C#Cc1ccc(C(=O)NCc2ccc(/C=C/C(=O)c3nccn3C)cc2)cc1 | 38.8% |
| COc1ccc(/C(N)=N/C(N)=N/c2nc3ccccc3s2)cc1 | 72% |
| O=C(CN1CCN(c2cc(=O)[nH]c3ccc(F)cc23)CC1)Nc1ccc(Cl)cc1 | 80.9% |
| Cc1ccc(-n2cc(/C=C/C(=O)c3ccc(O)cc3)c(-c3ccc(S(C)(=O)=O)cc3)n2)cc1 | 61.7% |
| O=S(=O)(NCCCNc1nccc(-c2[nH]c(-c3ccccc3)nc2-c2ccc(Cl)c(O)c2)n1)c1cccc(F)c1 | 23.5% |
| Cc1cc(-c2ccc(Cl)cc2)n(Cc2nnc(SCC(=O)Nc3ccc(S(N)(=O)=O)cc3)n2C2CCCCC2)n1 | 100% |
| Oc1cccc2ccc(-c3nnc(SCc4ccc(O)c5ncccc45)n3-c3ccccc3)nc12 | -31.1% (active) |
| Cc1ccc(-c2nn(-c3ccccc3)cc2/C=C/C(=O)c2ccc(NC(=O)CCCCCCC(=O)NO)cc2)cc1 | 91.7% |
| CC(C)(C)c1ccc(C(=O)Nc2sc3c(c2C(N)=O)CCC(O)C3)cc1 (stereo not drawn) | 38.5% |
| O=C(Nc1ccc2c(ccn2Cc2ccccn2)c1)c1ccnnc1 | 98.9% |
| CC(C)(C)c1ccc(C(=O)Nc2sc3c(c2C(N)=O)CC/C(=N\O)C3)cc1 | -29.4% (active) |
| NC(N)=Nc1ccc(Oc2cccc(Nc3ccc(Cl)cc3)c2)cn1 | 48.8% |
| CCc1cccc(NC(=O)CNc2cc(S(=O)(=O)N(C)C)cc(C)c2C)c1 | 82.8% |
| COc1ccc(N2C(=O)c3cc(Cl)ccc3NC2SCc2ccccc2)cc1 (stereo not drawn) | 102% |

| Compound | growth |
| --- | --- |
| O=C(CN1CCN(c2cc(=O)n(-c3ccccc3)c3ccccc23)CC1)Nc1nc(-c2ccc(Cl)cc2)cs1 | 5.1% (active) |
| COc1ccc(C2c3sc4c(C)cccc4c3Oc3nc(CC(=O)Nc4ccccc4)[nH]c(=O)c32)cc1 (stereo not drawn) | 76.9% |
| O=C(/C=C/c1ccc(F)cc1)c1ccc(O)cc1 | 94% |
| Cn1ccnc1C(=O)/C=C/c1ccc(NC(=O)c2c(F)c(F)c(F)c(F)c2F)cc1 | 91.2% |
| Nc1cc(-c2c[nH]c3ccc(Br)cc23)nc2cc(-c3c[nH]c4ccc(Br)cc34)nn12 | 36.7% |
| C#CCC#CCN1CCC[C@H]1C(=O)NCC(=O)OC | 100% |
| COc1cc(/C=C/C(=O)c2ccc(NC(=O)CSc3nnc(-c4ccc(-c5nc6ccc(Cl)cc6[nH]5)cc4)o3)cc2)cc(OC)c1OC | 94.1% |
| Oc1cccc2ccc(-c3nnc(SCc4ccc(O)c5ncccc45)o3)nc12 | -63.7% (active) |
| NS(=O)(=O)c1ccc(Nc2nc(SCc3ccccc3)nc3ccccc23)cc1 | 49.8% |
| O=C1[C@@H]2Cc3c([nH]c4ccccc34)[C@H](c3c(Cl)cccc3Cl)N2C(=O)CN1C1CCN(CC2CCCCC2)CC1 | 50.4% |
| NS(=O)(=O)c1ccc(Nc2nc(N/N=C/c3c[nH]c4ccccc34)nc(Nc3ccccc3)n2)cc1 | 39.8% |
| N#Cc1c(-c2cccs2)cc(-c2cnccn2)nc1SCC(=O)Nc1ccc(Br)cc1 | 91.1% |
| COc1ccc(Cn2cc3c(c2-c2cc(OC)c(OC)c(OC)c2)CCc2c(CN4CCOCC4)noc2-3)cc1 | 17.3% |
| C=CCn1c(SCC(=O)Nc2ccc(C(=O)/C=C/c3ccc(C)cc3)cc2)nnc1-c1c[nH]c2ccccc12 | 69.2% |
| COc1ccccc1C(=O)Nc1cccc2c1C(=O)C(=O)C=C2 | 93.2% |
| COc1cc(-c2nn(C(C)(C)C)cc2-c2ccnc(NCCCNS(=O)(=O)c3ccc(Cl)cc3)n2)ccc1Cl | 77% |
| CCc1cccc2c3c(sc12)C(c1ccc(Cl)cc1)C(C#N)=C(/N=C/c1ccc(Cl)cc1)O3 (stereo not drawn) | 14.5% |
| C=C(C=O)[C@@H]1CC[C@]2(COC(C)=O)CC[C@]3(C)C(CC[C@@H]4[C@@]5(C)CC[C@H](OC(C)=O)C(C)(C)[C@@H]5CC[C@]43C)[C@@H]12 (stereo partly drawn) | -96.9% (active) |
| COc1ccccc1N1CCN(C2=CC(=O)C(C)=C(C)C2=O)CC1 | 99.4% |
